According to PubChem BioAssay (NCI):
Compounds without any hit were thinned out: in the full panel of roughly 83,000, 20% have a hit.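 Each cell line was grown in a 96-well plate and treated with one concentration of compound for 48 hours. Values below 10 were considered active.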 Active and inactive are the calls of the source.

What was measured:
Test in all cases: NCI-60 one-dose screen, 48 h (100 = growth as untreated, 0 = no growth, -100 = all killed)
Settings in all cases: 10 µM unless noted
NCI-H23 lung = tested on: NCI-H23 lung
NCI-H226 lung = tested on: NCI-H226 lung
NCI-H322M lung = tested on: NCI-H322M lung
HOP-62 NSCLC = tested on: HOP-62 NSCLC
NCI-H460 lung = tested on: NCI-H460 lung
HOP-92 NSCLC = tested on: HOP-92 NSCLC
NCI-H522 lung = tested on: NCI-H522 lung
A549/ATCC NSCLC = tested on: A549/ATCC NSCLC
786-0 renal = tested on: 786-0 renal
COLO 205 colon = tested on: COLO 205 colon
DU-145 prostate = tested on: DU-145 prostate
K-562 leukemia = tested on: K-562 leukemia
MALME-3M melanoma = tested on: MALME-3M melanoma
MDA-MB-231 breast = tested on: MDA-MB-231 breast
RXF 393 renal = tested on: RXF 393 renal
SF-268 CNS = tested on: SF-268 CNS
SF-295 CNS = tested on: SF-295 CNS
SF-539 CNS = tested on: SF-539 CNS
UACC-257 melanoma = tested on: UACC-257 melanoma
M14 melanoma = tested on: M14 melanoma

Measured: growth

N#CC1C(c2ccc(Cl)cc2)=Nc2c(c(-c3ccccc3)nn2-c2ccccc2)C12C(=O)Nc1ccc(Cl)cc12 (stereo not drawn)
inactive: NCI-H23 lung 50.7% | NCI-H226 lung 61.5% | NCI-H322M lung 79.2% | HOP-62 NSCLC 57.9% | NCI-H460 lung 22.3% | NCI-H522 lung 55.9% | A549/ATCC NSCLC 27.2% | 786-0 renal 42.9% | COLO 205 colon 51% | DU-145 prostate 74% | K-562 leukemia 19.1% | MALME-3M melanoma 70.3% | MDA-MB-231 breast 41.2% | RXF 393 renal 28.3% | SF-268 CNS 39.1% | SF-295 CNS 28.1% | SF-539 CNS 43.8% | UACC-257 melanoma 53.6%
active: HOP-92 NSCLC -8.89%

CC(C)C1=C[C@@]23CC[C@H]4[C@](C)(COCCC#N)CCC[C@]4(C)[C@H]2C[C@@H]1[C@@H]1[C@H]3[C@@H](OCCC#N)CC[C@@H]1OCCC#N
inactive: NCI-H23 lung 35.7% | NCI-H226 lung 39.8% | NCI-H322M lung 86.1% | HOP-62 NSCLC 65% | NCI-H460 lung 30.3% | HOP-92 NSCLC 53% | NCI-H522 lung 25% | A549/ATCC NSCLC 27.6% | 786-0 renal 54.3% | COLO 205 colon 17.4% | DU-145 prostate 51.4% | K-562 leukemia 20.2% | MALME-3M melanoma 61.4% | MDA-MB-231 breast 59.5% | RXF 393 renal 11.8% | SF-268 CNS 48.4% | SF-295 CNS 28.7% | SF-539 CNS 52.8% | UACC-257 melanoma 40.9% | M14 melanoma 31.4%

CCCn1c(N)c(C(N)=O)sc1=S
inactive: NCI-H23 lung 105% | NCI-H226 lung 103% | NCI-H322M lung 101% | HOP-62 NSCLC 98.9% | NCI-H460 lung 114% | HOP-92 NSCLC 89.5% | NCI-H522 lung 94.5% | A549/ATCC NSCLC 112% | 786-0 renal 103% | COLO 205 colon 118% | DU-145 prostate 117% | K-562 leukemia 119% | MALME-3M melanoma 105% | MDA-MB-231 breast 99.8% | RXF 393 renal 125% | SF-268 CNS 97.2% | SF-295 CNS 115% | SF-539 CNS 109% | UACC-257 melanoma 109%

O=C(Nc1cc(Br)ccn1)c1cc2cc(Nc3nc(-c4ccccc4)nc4ccccc34)ccc2oc1=O
inactive: NCI-H23 lung 98.6% | NCI-H226 lung 117% | NCI-H322M lung 111% | HOP-62 NSCLC 103% | NCI-H460 lung 106% | HOP-92 NSCLC 105% | NCI-H522 lung 95.2% | A549/ATCC NSCLC 104% | 786-0 renal 94.2% | COLO 205 colon 105% | DU-145 prostate 111% | K-562 leukemia 88.6% | MALME-3M melanoma 117% | MDA-MB-231 breast 118% | RXF 393 renal 133% | SF-268 CNS 112% | SF-295 CNS 108% | SF-539 CNS 105% | UACC-257 melanoma 112%

NCCCn1c2c(c3cc(-c4ccn[nH]4)ccc3c1=O)C(=O)c1ccccc1-2
active: K-562 leukemia 6.99%
inactive: NCI-H23 lung 57.6% | NCI-H226 lung 56.9% | NCI-H322M lung 67.8% | HOP-62 NSCLC 42.4% | NCI-H460 lung 11.8% | HOP-92 NSCLC 79.2% | NCI-H522 lung 30.6% | A549/ATCC NSCLC 28.4% | 786-0 renal 41% | COLO 205 colon 43.8% | DU-145 prostate 33.8% | MALME-3M melanoma 75.2% | MDA-MB-231 breast 68.1% | RXF 393 renal 79.5% | SF-268 CNS 52.8% | SF-295 CNS 61.7% | SF-539 CNS 75.2% | UACC-257 melanoma 102%

O=c1[nH]c2ccccc2cc1-c1nc2ccc(Cl)cc2[nH]1
active: HOP-92 NSCLC 7.43% | SF-295 CNS -7.79%
inactive: NCI-H23 lung 53.5% | NCI-H226 lung 55.2% | NCI-H322M lung 50.3% | HOP-62 NSCLC 67.2% | NCI-H460 lung 18% | NCI-H522 lung 38.2% | A549/ATCC NSCLC 40.1% | 786-0 renal 52.8% | COLO 205 colon 52.2% | DU-145 prostate 38.2% | K-562 leukemia 13.7% | MALME-3M melanoma 61.7% | MDA-MB-231 breast 44.9% | RXF 393 renal 63% | SF-268 CNS 50.7% | SF-539 CNS 49% | UACC-257 melanoma 91.5%

Cc1ccc2nc3nc4ccc[nH]c4cc3c2c1
inactive: NCI-H23 lung 65.1% | NCI-H226 lung 78.4% | NCI-H322M lung 72.5% | HOP-62 NSCLC 76.4% | NCI-H460 lung 53.8% | HOP-92 NSCLC 121% | NCI-H522 lung 90.1% | A549/ATCC NSCLC 97.6% | 786-0 renal 108% | COLO 205 colon 82.1% | DU-145 prostate 108% | K-562 leukemia 111% | MALME-3M melanoma 101% | MDA-MB-231 breast 70.3% | RXF 393 renal 99.6% | SF-268 CNS 94.1% | SF-295 CNS 113% | SF-539 CNS 83.5% | UACC-257 melanoma 119%

COc1cc(C2=NN(c3ccccc3)C(c3cccc(Nc4ccnc5cc(C(F)(F)F)ccc45)c3)C2)cc(OC)c1OC (stereo not drawn)
inactive: NCI-H23 lung 79.1% | NCI-H226 lung 83.6% | NCI-H322M lung 85.6% | HOP-62 NSCLC 88.8% | NCI-H460 lung 96.2% | HOP-92 NSCLC 73.4% | NCI-H522 lung 76.4% | A549/ATCC NSCLC 86.5% | 786-0 renal 101% | COLO 205 colon 86.7% | DU-145 prostate 93.6% | K-562 leukemia 68.2% | MALME-3M melanoma 92.1% | MDA-MB-231 breast 85.9% | RXF 393 renal 73.7% | SF-268 CNS 74.3% | SF-295 CNS 64.8% | SF-539 CNS 100% | UACC-257 melanoma 97.3%
